tim10-1 inh: growth inhibitors of tim10-1 mutant yeast, primary screen, luminescence, uHTS | S. cerevisiae tim10-1 ts strain growth, BacTiter-Glo, 24 h | inhibition, % at 20 µM | 330,000 tested, 2.2% active | AID 463190, 2010;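 active = inhibition of at least 40%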;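 also: mutant grown at 25 °C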
SKKanGAS inh: S. pyogenes SKKanGAS growth inhibitors in kanamycin, primary screen, streptokinase expression inhibitor project, SKKanGAS strain, BacTiter-Glo luminescence; AID 1662, 2009; 300,000 tested, 1.3% active; 6 h; inhibition, % at 7.5 µM;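 active = mean replicate score, as percent of positive control median, at least 50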;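 also: strain carries kanamycin resistance gene driven by streptokinase promoter and grows in 40 µg/ml kanamycin; loss of luminescence reflects streptokinase promoter inhibition or plain growth inhibition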
NALP3 yeast inh: NALP3 inflammasome inhibitors in reconstituted yeast, primary screen, luminescence, uHTS; Yeast reconstituted NLRP3/ASC/caspase-1, beta-gal luminescence, 24 h; inhibition, % at 10 µM; 330,000 tested, 0.39% active;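 active = inhibition of 50% or more; inactive = inhibition below 50%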
TIM10 inh: growth inhibitors of isogenic TIM10 control yeast, primary screen, counter-screen for tim10-1 yeast inhibitor project, luminescence, uHTS. S. cerevisiae TIM10 strain growth, BacTiter-Glo luminescence, 24 h. inhibition, % at 10 µM. 330,000 tested, 1.4% active. AID 463195, 2010;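 active = inhibition of 40% or more at the single tested concentration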;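 also: wild-type TIM10 isogenic control strain grown at permissive 25 °C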
tim23-1 inh: growth inhibitors of tim23-1 mutant yeast, primary screen, luminescence, uHTS. S. cerevisiae tim23-1 growth, BacTiter-Glo luminescence, 24 h. inhibition, % at 20 µM. 330,000 tested, 1.3% active;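 active = growth inhibition of the mutant yeast at or above 50%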;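 also: temperature-sensitive mutant grown at 25 °C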
tim10-1 conf: growth inhibitors of tim10-1 mutant yeast, confirmation, single concentration, luminescence, S. cerevisiae | S. cerevisiae tim10-1 ts strain growth, BacTiter-Glo, 24 h | AID 463213, 2010 | shares compounds with tim10-1 inh | inhibition, % at 20 µM | 7,400 tested, 56% active;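 active = inhibition of yeast growth at or above a set limit in either of two repeat tests at 20 µM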;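 also: tim10-1 mutant grown at permissive 25 °C to find synthetic lethal compounds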
Hits are given with their value; i = inactive; ? = inconclusive; nt = no result shown. Sampled rows, rich in hits. Any-hit rate of the full collection: about 4.6%.

SMILES	tim10-1 inh	SKKanGAS inh	NALP3 yeast inh	TIM10 inh	tim23-1 inh	tim10-1 conf
CCc1noc(C)c1C(=O)Nc1ccc(Cl)c(S(=O)(=O)N2CCCCC2)c1	i	i	i	i	i	nt
Cc1nn(C)c(C)c1C1C(C#N)=C(N)OC2=C1C(=O)CCC2 (configuration not stated)	i	i	i	i	i	nt
CCOc1ccc2nc(SC3CC(=O)N(c4ccc(OC)cc4OC)C3=O)sc2c1 (configuration not stated)	44	i	i	i	i	43
COc1ccc(Cl)cc1NCCC(O)c1ccc(F)cc1 (configuration not stated)	i	i	i	i	i	nt
CCOc1ccc(NC(=S)NNc2ccnc3cc(Cl)ccc23)cc1	47	i	i	i	i	i
CCOC(=O)c1sc(NC(=O)C2CC2)nc1C	47	i	i	i	i	32
Cc1oc2c(C)c3oc(=O)c4c(c3cc2c1C)CCCC4	54.4	i	i	i	i	54.5
O=C(Oc1c(Cl)cc(Cl)c2cccnc12)N1CCCCC1	i	i	i	i	i	nt
CC(C)[C@H](NC(=O)c1ccccc1)C(=O)NC1=NCCS1	i	nt	i	i	i	nt
COc1cc2c(cc1O)CC[C@@H]1[C@@H]2CC[C@]2(C)[C@@H](O)CC[C@@H]12	i	i	i	i	i	nt
NCC(=O)NCC(=O)NC[C@H]1O[C@@H](n2cnc3c(N)ncnc32)[C@H](O)[C@@H]1O	i	nt	nt	i	i	nt
COc1cc(C(=O)NC(=S)Nc2ccccc2N2CCCC2)cc(OC)c1OC	51	i	i	i	i	i
CCc1cccc(C)c1NC(=S)NCCc1c(C)[nH]c2ccc(C)cc12	41	i	i	i	i	i
CC1CCN(C(=O)Cn2nnc(-c3ccc(C(C)C)cc3)n2)CC1	i	i	i	i	i	nt
Cc1ccc(NC(=O)NCc2ccccn2)c(C)c1	i	nt	i	i	i	nt
Cc1cc(C)nc(N(C#N)Cc2cccc3ccccc23)n1	48	i	i	i	i	35
COc1ccc(C(=O)NC(=S)NC(C)C)cc1Br	i	i	i	i	i	nt
COc1ccc(C(=O)Nc2ccc(N3CCCCCC3)cc2)cc1S(=O)(=O)N1CCOCC1	i	nt	i	i	i	nt
O=C(c1ccc2[nH]c(=O)c(=O)[nH]c2c1)N1CCc2ccccc21	i	i	i	i	i	nt
CCCc1ccc(-c2cc(C(=O)N/N=C/c3ccc([N+](=O)[O-])o3)c3ccccc3n2)cc1	44	96	i	i	i	49
Cn1ccnc1CN1CCCCC1C(=O)Nc1ccc(Oc2cccnc2)cc1 (configuration not stated)	i	i	i	i	i	nt
CC(=O)N1CCN(c2ccc(NC(=O)C(C)Oc3ccc(Cl)cc3Cl)cc2)CC1 (configuration not stated)	45	i	i	i	i	31
O=C(NC(=S)NNC(=O)c1ccccc1O)c1ccc([N+](=O)[O-])cc1	i	i	i	i	i	nt
COCCNC(=S)N/N=C(\C)c1ccc2cc(OC)ccc2c1	i	i	i	i	i	nt
COc1ccccc1-c1cc(C(F)(F)F)nc(S(=O)(=O)CCCC(=O)N2CCOCC2)n1	40	i	i	i	i	i
SMILES	tim10-1 inh	SKKanGAS inh	NALP3 yeast inh	TIM10 inh	tim23-1 inh	tim10-1 conf
O=C(Nc1ccc2ccccc2c1)c1cccnc1	i	i	i	i	i	nt
CCc1ccc2[nH]c(=O)c(C3C(C#N)=C(N)Oc4c3ccc3cccnc43)cc2c1 (configuration not stated)	41	58	i	i	i	i
Cc1cc(C)n(-c2nc(N(C)C)nc(N(C)C)n2)n1	i	i	i	i	i	nt
O=C(O)CNC(=S)N(Cc1ccccc1)Cc1ccccc1F	i	i	i	i	i	nt
CCN(CC)CCN(C(=O)c1cc2ccccc2cc1OC)c1nc2ccc(F)cc2s1	57	i	i	i	i	i
O=C(CN1C(=O)c2ccccc2C1=O)OCC(=O)N1CCCCC1	i	nt	i	i	i	nt
COc1ccc(/C=C/C(=O)NC(=S)NNC(=O)[C@H]2C[C@@H]2c2ccccc2)cc1OC	47.7	63.2	i	i	i	i
Cc1ccc(C)c(C(=O)OCC(=O)N(C)c2ccccc2)c1	56	i	i	i	i	44
Cc1nc(-c2cccnc2)sc1C(=O)Nc1cccc(C(F)(F)F)c1	43	i	i	i	i	i
C/C(CC(=O)Nc1ccc(N(C)C)cc1)=N\NC(=O)c1ccc(C(C)(C)C)cc1	53	i	i	i	i	33
CC(=O)Oc1ccc(-c2nc(-c3cccnc3)no2)cc1	43	?	i	i	i	49
COc1ccc(N2C(N)=NC(N)=NC23CCCC3)cc1	i	i	i	i	i	nt
O=S(=O)(Nc1c(O)ccc2ccccc12)c1cccc2ccccc12	44	i	i	i	i	i
CCOC(=O)c1cnc2c(OC)cccc2c1N1CCN(c2ccc(OC)cc2)CC1	40	i	i	i	i	i
CCCCOc1ccc(N2C(N)=NC(N)=NC23CCCCC3)cc1	i	i	i	i	i	nt
Cc1ccc(S(=O)(=O)NC(CCC(N)=O)C(=O)NCc2ccc3c(c2)OCO3)c(C)c1 (configuration not stated)	i	nt	i	i	i	nt
O=C(N/N=C/c1ccc([N+](=O)[O-])o1)c1cc(-c2cccc(Br)c2)nc2ccccc12	44	98	i	i	i	i
O=C1CCN(Cc2ccccc2)C=C1c1ccc(Cl)cc1	i	nt	i	i	i	nt
O=C(CNC(=O)C1COc2ccccc2O1)N/N=C\c1ccc(Cl)cc1 (configuration not stated)	i	i	i	i	i	nt
CN(C)c1cccc(C(=O)Nc2cccc(F)c2)c1	i	i	i	i	i	nt
O=C1C(Cc2ccccc2)Nc2ncnc(N3CCc4ccccc4C3)c2N1Cc1ccc(Br)cc1 (configuration not stated)	41	i	i	i	i	i
CCC(C(=O)N1CCN(c2ccccc2OC)CC1)c1ccccc1 (configuration not stated)	42	i	i	i	i	i
CCN(CC)CCNC(=O)C(Oc1ccccc1)Oc1ccccc1	i	i	i	i	i	nt
CCSc1oc(-c2ccco2)nc1S(=O)(=O)c1ccc(F)cc1	i	i	i	i	i	nt
COc1ccc(C(=O)NC(=S)Nc2ccccc2N2CCOCC2)cc1Br	i	i	i	i	i	nt
CC(=O)c1c(C)[nH]c(C(=O)OCC(=O)NCCC2=CCCCC2)c1C	i	i	i	i	i	nt
COC(CNC(=O)c1cnn2c(C)c(Cc3ccccc3)c(C)nc12)OC	40	i	i	i	i	i
COc1ccc2c(c1)C1C=CCC1C(c1cc3c(cc1Br)OCO3)N2 (configuration not stated)	51	i	i	i	i	38

Screens as filed in PubChem BioAssay.
